# Reference: PubChem BioAssay AID777 (Sanford-Burnham Center for Chemical Genomics, 2007)
# About 19,000 (20%) of roughly 96,000 compounds were called active. Only a sample is shown. Values without a mark were called inactive.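 Rule for the calls: active = blocking of liver enzyme CYP2C9 beyond about 50% at 5 µM (limit read from the data); inactive = the rest.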
# Target: Cytochrome P450 2C9 (Homo sapiens) (UniProt P11712)
# Assay: blockers of cytochrome P450 2C9 activity – biochemical, luminescence, ADME assay, primary screen (AID 777)
# Details: CYP2C9 Supersomes, luciferin-H conversion, at 5 µM, active compounds read high
# Sequence of Cytochrome P450 2C9 (Homo sapiens) (P11712 whole entry, looked up): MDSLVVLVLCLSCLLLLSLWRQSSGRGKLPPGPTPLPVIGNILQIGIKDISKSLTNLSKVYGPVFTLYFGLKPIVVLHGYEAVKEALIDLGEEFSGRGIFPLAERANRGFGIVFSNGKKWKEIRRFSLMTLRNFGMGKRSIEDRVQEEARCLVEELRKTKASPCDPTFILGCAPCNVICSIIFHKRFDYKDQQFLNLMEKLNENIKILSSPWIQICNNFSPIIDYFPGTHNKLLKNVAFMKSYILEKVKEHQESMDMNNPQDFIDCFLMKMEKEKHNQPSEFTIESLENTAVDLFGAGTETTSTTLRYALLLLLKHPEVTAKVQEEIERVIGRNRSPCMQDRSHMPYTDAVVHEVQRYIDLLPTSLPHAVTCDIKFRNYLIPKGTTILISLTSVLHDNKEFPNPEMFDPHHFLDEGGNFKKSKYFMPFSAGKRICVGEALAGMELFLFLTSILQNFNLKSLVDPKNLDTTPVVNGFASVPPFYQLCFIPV
row,SMILES,inhibition
1,Cc1nc2nc(C)c(CCC(=O)N3CCC4(CC3)OCCO4)c(C)n2n1,3.8%
2,CCN1CCN(C(=O)Cc2coc3cc(C)cc(C)c23)CC1,-3.2%
3,CC(=NC1CCN(Cc2ccccc2)CC1)c1c(O)n(C)c(=O)n(C)c1=O,17.4%
4,CC(=O)N(C1=NCCCS1)c1ccccc1F,18.1%
5,CC(=O)NC(=O)NC(C)Cc1ccccc1 (stereo not drawn),-12.4%
6,COC(=O)N(c1ccc(OC)cc1)P1(=S)OCCC(C)O1 (stereo not drawn),12.9%
7,C/C(CCc1c[nH]c2ccccc12)=N\O,-21.6%
8,COc1ccc(S(=O)(=O)NCc2ccc(C(=O)N3CCC4(CC3)OCCO4)cc2)cc1,4.3%
9,CCOC(=O)C(O)(c1ccc(NC(=O)c2ccco2)c(OC)c1)C(F)(F)F (stereo not drawn),71.4% (active)
10,COc1ccccc1-n1c(O)c(C=NC2CC2)c(=O)[nH]c1=O,-3.5%
11,Nc1ccc(C(=O)N/N=C2/CN3CCC2CC3)cc1,8%
12,CCOC(=O)C1CN(C)CCC1=O (stereo not drawn),1.1%
13,CCCCCCN=C(CC)c1c(O)n(CCCC)c(=O)[nH]c1=O,93.6% (active)
14,Cc1ccc(Cn2nnnc2CN2CCC(n3nnc4ccccc43)CC2)cc1,93.4% (active)
15,CCCCCn1c(=O)c(C(=O)NCc2ccccn2)c(O)c2ccccc21,78.1% (active)
16,COc1ccccc1N=C1SCCCN1C,-3.6%
17,O=C(CSC1c2ccccc2-c2ccccc21)N/N=C/c1ccccc1,21.3%
18,CCOC(=O)c1c(N)n(Cc2ccccc2)c2nc3ccccc3nc12,12%
19,CCCCn1c(O)c(C(CC)=NCc2ccco2)c(=O)[nH]c1=O,56.4% (active)
20,COc1ccc(CN2CCN(c3ccccc3F)CC2)c(OC)c1,60.9% (active)
21,O=c1c2ccccc2nc(-c2ccc(Cl)cc2Cl)n1-c1ccncc1,17.2%

row,SMILES,inhibition
1,Cn1c(O)c(C=Nc2ccc3c(c2)CCC3)c(=O)n(C)c1=O,11.5%
2,O=C(COc1ccc2ccccc2c1)N1CCN(Cc2ccncc2)CC1,90.5% (active)
3,Fc1ccc(N2CCN(Cc3ccc4c(c3)OCO4)CC2)cc1,14.2%
4,COc1ccccc1CN1CCN(C(=O)Cc2ccccc2)CC1,31.5%
5,O=C(CN1CCCCC1)Nc1ccc(Br)cc1C(=O)c1ccccc1Cl,8.7%
6,C=Cn1ccnc1P(=S)(c1cc(N(CC)CC)ns1)c1nccn1C=C,12.6%
7,Cc1ccc(C)c(NC2=NCCCS2)c1,-2.6%
8,CNP1(NC)=Nc2nn(-c3ccccc3)c(N)c2C(c2ccccc2)=N1,-4%
9,CC(=NCC1CCCO1)c1c(O)n(-c2ccccc2)c(=O)[nH]c1=O (stereo not drawn),27.9%
10,O=C(c1cc(S(=O)(=O)N2CCOCC2)ccc1F)N1CCC2(CC1)OCCO2,-0.4%
11,CC(=O)Nc1ccccc1C(=O)OCC(=O)c1cccc2ccccc12,80.7% (active)
12,CCN1c2nc3c(C)cccn3c(=O)c2CC2(C(=O)N(C)C(=O)N(C)C2=O)C1C (stereo not drawn),-8.4%
13,Cc1nc2ccccn2c1P(=S)(N1CCCCC1)N1CCCCC1,11.7%
14,CC1=C(C(=O)Nc2ccccc2)SCCO1,-1.2%
15,CCOC(=O)C1=C(C)OC(N)=C(C(=O)OC)C12C(=O)Nc1ccc(Br)cc12 (stereo not drawn),22%
16,CN1CCN(Cc2ccc(OC(F)(F)F)cc2)CC1,3.1%
17,CCOC(=O)CC1=C(C(=O)OCC)C2(C(=O)N1)C(C(=O)OC)=C(N)Oc1ccccc12 (stereo not drawn),20.6%
18,CC(C)c1ccc(OCC(=O)N2CCN(C)CC2)c(Br)c1,-1.3%
19,C=CCN1C(=O)C2(C(C(=O)OCC)=C(N)Oc3c2c(=O)oc2ccccc32)c2ccccc21 (stereo not drawn),88.5% (active)
20,C[N+]12CN3CN(CN(C3)C1)C2,0.8%
21,CN(C)C(=O)NC(O)C(Cl)(Cl)Cl (stereo not drawn),74.8% (active)

row,SMILES,inhibition
1,COc1ccc(C2NCc3ccc4c(c3-n3cccc32)OCO4)cc1OC (stereo not drawn),10.3%
2,O=C1/C(=C\c2ccc3c(c2)OCO3)N2CCC1CC2,22.5%
3,COC(=O)C(c1ccccc1)N1CCCCCC1 (stereo not drawn),5.8%
4,O=C(c1cc(-c2ccncc2)nc2ccccc12)N1CCC2(CC1)OCCO2,41.9%
5,Cc1ccc(N(C)C(=O)Oc2cccc3ccc(C)nc23)cc1,36.4%
6,CCN(CC)CCOC(=O)c1cc2cc(COC)ccc2o1,-1.3%
7,CCC(=NCCc1ccccc1)c1c(O)n(C2CCCCC2)c(=O)[nH]c1=O,68.4% (active)
8,Cc1cc(C)cc(NC(=S)NC2CC3CCCC(C2)N3Cc2cccs2)c1 (stereo not drawn),8.1%
9,CN1CCN(Cc2ccccc2C(F)(F)F)CC1,0.4%
10,O=C(c1cc2nc(-c3ccccc3)cc(-c3ccccc3)n2n1)N1CCC2(CC1)OCCO2,94.6% (active)
11,CN1C2C=C(N(C(=O)c3ccc(Cl)cc3)c3ccccc3)CC1CC2 (stereo not drawn),6.8%
12,CCC(=O)CC(c1ccc([N+](=O)[O-])cc1)c1c(O)c2ccccc2oc1=O (stereo not drawn),75.8% (active)
13,COC(=O)CN1C(=O)C2(C(C(=O)OC)=C(N)Oc3ccccc32)C2=C1CC(C)(C)CC2=O (stereo not drawn),38.6%
14,COc1ccccc1N1CCN(C(CNC(=O)Oc2ccccc2)c2cccnc2)CC1 (stereo not drawn),44.1%
15,CC(C)(C)c1ccc(CN2C(=O)CN=C(c3ccccc3)c3ccccc32)cc1,18.9%
16,O=C(CCN1CCCCC1)NCC(=O)Nc1ccc(Br)cc1C(=O)c1ccccc1,-14.9%
17,CSC1=NP(=S)(SC)N(C)c2nc3n(c21)CCC3 (stereo not drawn),9.2%
18,Cc1cc(N2C(=O)C3CCCN3C2c2ccc(Cl)c(Cl)c2)no1 (stereo not drawn),41.4%
19,Cc1ccc2c(c1)C1CN(C)CCC1N2C(=O)Cn1nnc(-c2ccccc2F)n1 (stereo not drawn),4.5%
20,CCN(CC)P(=O)(Oc1cccc(C)c1)N(CC)CC,46.2%
21,Cn1c(C(=O)N2CCC(C(=O)N3CCC4(CC3)OCCO4)CC2)cc2sccc21,-32.3%
